Hits are enriched below; roughly 3.2% of the tested compounds scored in any of these assays.
CRFBP-R2 agonist: agonists of human CRF-binding protein/CRF-R2 receptor complex. HEK293 CRF-R2/CRF-BP, calcium dye fluorescence (FLIPR); percent of saturating CRF peptide response. activation, % at 13.2 µM. 350,000 compounds, 0.46% hits;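 active = activation of at least 50%, plus an integration ratio under a set limit after plate pattern correction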;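 note: plate controls were neutral control wells without compound for no effect and CRF at EC100 for full effect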
CRFBP-R2 block: antagonists of CRF-binding protein/CRF-R2 receptor complex; inhibition, % at 11.8 µM; 350,000 compounds, 0.59% hits; AID 588475; HEK293 CRF-R2/CRF-BP, CRF-induced calcium fluorescence;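 active = inhibition of the ligand-induced calcium signal above about 50% at the single tested concentration, limit read from the data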
Cardio protect: modulators protecting cardiomyocytes from myocardial damage; H9c2 cardiomyocytes, H2O2 injury protection, ATPLite, 2 h; protection from H2O2 cell death, % at 20 µM; 360,000 compounds, 0.63% hits; AID 588492;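 active = compounds giving at least 50% protection of heart cells from peroxide-induced death in the single-dose screen, raw or plate-pattern-corrected value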;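 note: 0% = DMSO wells with peroxide and 100% = DMSO wells without peroxide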
FAS TE block: inhibitors of human fatty acid synthase thioesterase domain. recombinant FAS-TE, OMFH fluorogenic substrate, fluorescence endpoint. inhibition, % at 15 µM. 360,000 compounds, 0.67% hits;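 active = compounds whose normalised, plate-corrected inhibition of enzyme fluorescence in the single-dose primary screen is 50% or more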;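 note: 0% = DMSO with enzyme and 100% = substrate without enzyme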
aDG glyco up: increases alpha dystroglycan glycosylation; Pro5-aDG cells, alpha-DG glycosylation AlphaScreen (IIH6); 0% Pro5, 100% B10-LARGE cell signal; activation, % at 10 µM; 360,000 compounds, 0.22% hits; AID 624168;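 active = activation of at least 8% versus controls, or a plate z-score of at least 8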;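 note: Pro5 are CHO cells carrying HIG-tagged alpha-DG that lacks glycosylation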
PfGluPho inh: PfG6PD (Plasmodium falciparum) enzyme inhibition; PfGluPho enzyme, NADPH resazurin-diaphorase fluorescence; inhibition, % at 20 µM; 350,000 compounds, 0.78% hits; AID 504690;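 active = inhibition reaching at least a set limit at 20 µM in the primary screen, cut at about 59% in these data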;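 note: 0% = DMSO wells with substrate and 100% = DMSO wells lacking glucose-6-phosphate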
* marks the source's active call; other numbers are inactive results; · = no result shown.

SMILES	CRFBP-R2 agonist	CRFBP-R2 block	Cardio protect	FAS TE block	aDG glyco up	PfGluPho inh
CC(=O)NCCN1C(=O)S/C(=C\c2cccs2)C1=O	0	-9	5	-7	0	24
C=CCNc1oc(-c2cccc(F)c2)nc1C#N	2	-23	19	0	0	-20
CCn1c(SCC(=O)Nc2ccc(C)cc2)nnc1-c1ccccn1	0	-11	4	-1	0	22
Cc1cccc2nc(-c3cccc(NC(=O)Cc4ccccc4)c3)cn12	0	3	8	4	2	28
COc1ccccc1C(=O)NC(=O)COC(=O)Cn1[nH]c(=O)c2ccccc2c1=O	-1	-7	84*	-3	0	14
Cc1csc(NC(=O)CSc2nnc(-c3ccco3)n2C)n1	1	-9	6	-7	0	-4
CCOC(=O)CSc1nc2c(sc(=S)n2-c2ccccc2OC)c(=O)n1-c1ccccc1OC	40	-25	-1	12	0	55
Cc1ccc(S(=O)(=O)/N=C(/c2ccc(F)cc2)N2CCOCC2)cc1	-2	-1	0	-4	0	9
Cc1nc(-n2[nH]c3c(c2=O)CCCC3)[nH]c(=O)c1Cc1ccccc1	58*	-54	70*	-6	1	-7
O=C(Oc1ccccc1)c1cc(O)c(O)c(O)c1	·	·	75*	-11	0	·
O=c1[nH]c2ccccc2c(O)c1O	0	97*	-1	-4	1	75*
CC1=C(C(=O)Nc2ccccc2)C(c2ccncc2)C(C#N)=C(SCC(=O)NC2CC2)N1 (stereo unspecified)	1	1	-3	-4	0	-18
CCOC(=O)c1cnc(SC)nc1Oc1cccc(NC(=O)c2cccc(Cl)c2Cl)c1	1	-3	71*	24	0	-7
CCCCc1c(-c2cccc(OC)c2)ncn1CCc1ccccc1OC	·	·	·	23	0	·
COc1ccc(/C=N/NC(=O)c2nc(-c3ccccc3)cc(-c3ccccc3)n2)cc1OC	8	-11	29	12	0	-23
CCC(CC)C1=NN2C(=N)/C(=C\c3cc(C)n(-c4cccc(C)c4)c3C)C(=O)N=C2S1	87*	-64	-14	-5	0	-46
CCc1ccc(NC(=O)CSc2nc(N)c(NC(=O)c3ccc(F)c(F)c3)c(=O)[nH]2)cc1	0	52*	0	-10	0	-10
CC(C)Cn1c(=O)c2c(nc3n2CC(C)CN3Cc2ccccc2)n(C)c1=O (stereo unspecified)	0	0	8	5	0	-6
Clc1ccc(-c2nnc(NCc3ccccc3)c3ccccc23)cc1	-2	52*	-11	24	0	-2
O=C(N/N=C/c1ccc([N+](=O)[O-])o1)c1ccc2c(c1)OCO2	-1	9	0	-5	10*	25
O=C(NC(=S)NCC1CCCO1)C(c1ccccc1)c1ccccc1 (stereo unspecified)	2	55*	-1	8	0	-11
CC[C@@]1(O)C(=O)OCc2c1cc1n(c2=O)Cc2cc3c(N)cccc3nc2-1	0	11	2	-14	0	30
Oc1cc(CNC2CCCCC2)c(O)cc1CNC1CCCCC1	11	5	33	-17	0	81*
CCCCCCc1cc2cc(S(=O)(=O)c3ccc(Cl)cc3)c(=O)oc2cc1O	44	-7	-9	2	0	-9
COc1ccc(Cc2nnc(SC(C)C(=O)Nc3ccc(F)cc3Cl)o2)cc1 (stereo unspecified)	0	-3	-2	-2	0	9
SMILES	CRFBP-R2 agonist	CRFBP-R2 block	Cardio protect	FAS TE block	aDG glyco up	PfGluPho inh
O=S(=O)(c1ccc(Oc2ccc(S(=O)(=O)N(CCO)CCO)cc2)cc1)N(CCO)CCO	1	-10	1	-13	0	1
Cc1oc(-c2cccc(Cl)c2)nc1CS(=O)(=O)CC(=O)NCc1ccco1	-2	5	-5	7	0	4
O=C(OCCN1C(=O)c2cccc3c(N4CCOCC4)ccc(c23)C1=O)c1ccccc1Cl	170*	-165	-9	-81	2	2
COC(=O)c1c(N2C(=O)CC(Sc3ncccc3C(=O)O)C2=O)sc(C)c1C (stereo unspecified)	5	-11	3	-4	0	-16
O=C(O)c1cnc(-c2ccccc2)nc1Sc1ccc(Cl)cc1Cl	-3	97*	-13	28	0	-49
COC(=O)c1ccccc1NCc1cc(=O)oc2cc(O)c(O)cc12	1	-4	67*	22	0	-39
Cc1cccc(OCCCC(=O)NCc2ccco2)c1	-8	-28	5	-6	0	-4
COc1ccc(C2CC(=O)N3CN(c4ccccc4F)CSC3=C2C#N)cc1OC (stereo unspecified)	-4	16	35	5	0	68*
O=S(=O)([N-]c1nc2ccccc2nc1-[n+]1ccc(-c2ccncc2)cc1)c1ccccc1	224*	-99	2	-26	1	13
CC(=O)c1cc(F)c(N2CCCC2)cc1C	-2	-24	-22	4	0	3
Cc1ccc(OCC(=O)NCc2n[nH]c(=O)c3ccccc23)cc1	0	7	71*	-4	0	12
O=C(N/N=C/c1sc(N2CCOCC2)nc1-c1ccccc1)c1cccc(S(=O)(=O)N2CCOCC2)c1	13	-7	54*	46	0	12
Cc1ccc(-c2ccc(=O)n(Cc3cc(C)ccc3C)n2)cc1	5	123*	-7	17	0	6
CC(C)Nc1nc(-c2ccccc2)nc(-n2ccnc2)n1	1	8	12	1	2	-12
CN(C)CCCN1C(=O)c2cccc3c([N+](=O)[O-])ccc(c23)C1=O	56*	81*	-12	-131	0	44
C[C@H](CO)N1C[C@H](C)[C@@H](CN(C)C(=O)Nc2ccc3c(c2)OCO3)Oc2c(NC(=O)C3CCCCC3)cccc2C1=O	-2	-1	0	0	0	29
O=C(N/N=C/c1ccccn1)c1ccc(NC(=O)c2cccc([N+](=O)[O-])c2)cc1	6	0	69*	2	0	4
COc1cccc(C2SCC(=O)N2c2ccc(Cl)cc2)c1OC (stereo unspecified)	1	14	-4	7	0	-4
CCOc1ccc(S(=O)(=O)N2CCN(C(=O)c3ccncc3)CC2)cc1	1	62*	-8	6	0	-12
